Shown are actives, neighbours in structure and some others; about 4% of the full set was active somewhere.
TROY signal inh – inhibitors of TROY-driven NF-kB signaling, primary screen, Q293 LMP1-TROYcd cells, NF-kB luciferase, uHTS. Q293 LMP1-TROYcd NF-kB luciferase reporter, 4 h. inhibition, % at 10 µM. 360,000 tested, 0.98% active. AID 1347056, 2019;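 active = compounds whose plate-normalised and pattern-corrected inhibition of the luciferase reporter signal at the single screening dose is 50% or more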
TWEAK Fn14 block – inhibitors of TWEAK-Fn14 signaling, primary screen, luciferase reporter cells, uHTS; TWEAK-stimulated Fn14 reporter cells, luciferase luminescence, 8 h; inhibition, % at 10 µM; 360,000 tested, 2% active; AID 1159606, 2016; in the data active = inhibition above about 50%
Peg3 promoter – Peg3 promoter-driven luciferase inhibitors, primary screen, cell-based, HeLa, luciferase luminescence; HeLa PEG-Prom luciferase reporter, overnight; AID 588405, 2011; 360,000 tested, 1.7% active; inhibition, % at 20 µM;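 active = inhibition of at least 50% at 20 µM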
HIF-2a inh – HIF-2a reporter inhibitors, primary screen, luminescence, 786-0 RCC cells; AID 624352, 2012; inhibition, % at 18.8 µM; 786-0 RCC cells HIF-2a reporter, luciferase luminescence, overnight; 360,000 tested, 0.72% active;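 active = inhibition of the luminescence signal of 40% or more relative to plate controls, in a single-dose primary screen at 18.75 µM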
CF NFkB inh – inhibitors of PAF-induced NF-kB signaling, primary screen, cell-based, GFP fluorescence, uHTS; KKLEB NF-kB-GFP reporter, GFP fluorescence overnight; inhibition, % at 5 µM; 360,000 tested, 0.86% active;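 active = at least 50% inhibition at 5 µM, scaled per plate between neutral and stimulator controls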;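 also: PAF is a Pseudomonas aeruginosa culture filtrate used as stimulus; plate controls were PAF-stimulated DMSO wells for no effect and unstimulated DMSO wells for full effect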
KKLEB tox – cytotoxicity in KKLEB CF airway cells, primary screen, cytotoxicity control for CF NF-kB inhibitor project, cell-based, uHTS, fluorescence assay plates. KKLEB CF airway cells viability, ATPlite luminescence, overnight; stronger effect = lower value; cells stimulated with P. aeruginosa culture filtrate. activity change (cytotoxicity), % at 5 µM. 360,000 tested, 0.36% active. AID 602141, 2011;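 active = corrected activity change at or below -50% at 5 µM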
Numbers without * were called inactive.

Screening CCN(CC)CCN(C(=O)c1ccccc1OC)c1nc2ccc(F)cc2s1 returned TROY signal inh 76.1*, TWEAK Fn14 block -27.1, Peg3 promoter -50.4, HIF-2a inh -94.7, CF NFkB inh -12.7 and KKLEB tox -3.8.
`C=CC[C@H](CC(=O)NCCO)C(=O)N[C@H](COC(=O)[C@@H](CC=C)Cc1ccc(F)cc1)C(C)(C)C` gave TROY signal inh -4.6, TWEAK Fn14 block 0.6, Peg3 promoter 10.8, HIF-2a inh 10.0, CF NFkB inh -19.2 and KKLEB tox 3.2.
CCCCNS(=O)(=O)c1ccc(NC(=O)C(Sc2ccccc2)c2ccccc2)cc1 (stereo not given) was read as TROY signal inh 42.8, TWEAK Fn14 block 62.7*, Peg3 promoter 59.2*, HIF-2a inh 9.2, CF NFkB inh 0.7 and KKLEB tox 5.1.
`CCN(CC)C(=O)c1ccc2c3c(cccc13)C(=O)N(CCc1ccc(OC)c(OC)c1)C2=O` gave TROY signal inh 35.0, TWEAK Fn14 block 39.0, Peg3 promoter 59.9*, HIF-2a inh 3.2, CF NFkB inh 4.5 and KKLEB tox -6.5.
For COc1ccccc1OC(C)C(=O)Nc1nc(-c2ccc(S(=O)(=O)N3CCOCC3)cc2)cs1 (stereo not given) the results were TROY signal inh 14.8, TWEAK Fn14 block 39.7, Peg3 promoter 25.1, HIF-2a inh 16.8, CF NFkB inh 4.5 and KKLEB tox 10.4.
Screening Cc1ccc(C)c(NC(=O)c2cccc(Oc3ccc([N+](=O)[O-])cc3Cl)c2)c1 returned TROY signal inh 13.6, TWEAK Fn14 block 36.8, Peg3 promoter 33.4, HIF-2a inh -5.5, CF NFkB inh 15.3 and KKLEB tox -11.6.
Screening N/C(=N\NC(=O)Nc1ccc(Cl)cc1)c1ccccn1 returned TROY signal inh 64.0*, TWEAK Fn14 block 30.8, Peg3 promoter -226.3, HIF-2a inh -212.3, CF NFkB inh 11.3 and KKLEB tox -4.4.
Screening CC(C)(C)c1ccc(C(=O)Nc2nnc(Cc3c[nH]c4ccccc34)s2)cc1 returned TROY signal inh 11.2, TWEAK Fn14 block 40.2, Peg3 promoter 14.9, HIF-2a inh -2.3, CF NFkB inh -3.6 and KKLEB tox -1.6.
`Cc1cc(C)c2oc(C(=O)Nc3ccc(S(=O)(=O)Nc4nccs4)cc3)cc(=O)c2c1` gave TROY signal inh 0.6, TWEAK Fn14 block 73.1*, Peg3 promoter -5.5, HIF-2a inh -5.9, CF NFkB inh 9.2 and KKLEB tox -13.6.
Cc1cc2n(n1)SC(Nc1cccc3ccccc13)N2 (stereo not given) was read as TROY signal inh 20.1, TWEAK Fn14 block 19.1, Peg3 promoter -254.2, HIF-2a inh -230.4, CF NFkB inh -1.9 and KKLEB tox 10.1.
COc1ccc(OC)c(NC(=O)CSc2nc3ccccc3c(=O)n2CCNC(C)=O)c1 was read as TROY signal inh -16.2, TWEAK Fn14 block 75.9*, Peg3 promoter 13.1, HIF-2a inh 23.3, CF NFkB inh -8.9 and KKLEB tox -8.0.
Screening CCCCNC(=O)C1(C)CCN1C(=O)c1ccc(F)cc1Cl (stereo not given) returned TROY signal inh 2.7, TWEAK Fn14 block -17.8, Peg3 promoter -12.3, HIF-2a inh 4.5, CF NFkB inh -17.1 and KKLEB tox -13.4.
For O=C(Nc1ccncc1NC(=O)c1cccc([N+](=O)[O-])c1)c1cccc([N+](=O)[O-])c1 the results were TROY signal inh -6.7, TWEAK Fn14 block -0.5, Peg3 promoter 58.1*, HIF-2a inh 11.9, CF NFkB inh -15.4 and KKLEB tox -1.4.
For COc1ccccc1C(=O)NCCC(=O)NCc1ccncc1 the results were TROY signal inh -7.4, TWEAK Fn14 block -3.5, Peg3 promoter 8.0, HIF-2a inh -6.3, CF NFkB inh -39.0 and KKLEB tox 15.9.
For Cc1nc2c(ccc3nc(NC(=O)C(c4ccccc4)c4ccccc4)sc32)s1 the results were TROY signal inh 29.6, TWEAK Fn14 block 75.1*, Peg3 promoter 2.2, HIF-2a inh 0.0, CF NFkB inh 1.0 and KKLEB tox -17.5.
Screening CN(N)c1ccc2c(C(F)(F)F)cc(C(F)(F)F)nc2n1 returned TROY signal inh 1.4, TWEAK Fn14 block -33.5, Peg3 promoter 5.5, HIF-2a inh 2.3, CF NFkB inh 11.1 and KKLEB tox 2.2.
